# Experimental data from PubChem BioAssay AID1347048 (National Center for Advancing Translational Sciences (NCATS), 2019).
# The campaign covered roughly 76,000 compounds. About 1,200 (1.6%) were called active. Where a call stands in place of a potency, no number is given. Not shown: some 4% with an inconclusive outcome. Calls follow the shape of the full dose curve. For the sample, actives were picked, then their nearest neighbours and some compounds at random.
# Biological target: Atrial natriuretic peptide receptor 1 (Homo sapiens) (UniProt P16066)
# Sequence (P16066 whole entry, looked up): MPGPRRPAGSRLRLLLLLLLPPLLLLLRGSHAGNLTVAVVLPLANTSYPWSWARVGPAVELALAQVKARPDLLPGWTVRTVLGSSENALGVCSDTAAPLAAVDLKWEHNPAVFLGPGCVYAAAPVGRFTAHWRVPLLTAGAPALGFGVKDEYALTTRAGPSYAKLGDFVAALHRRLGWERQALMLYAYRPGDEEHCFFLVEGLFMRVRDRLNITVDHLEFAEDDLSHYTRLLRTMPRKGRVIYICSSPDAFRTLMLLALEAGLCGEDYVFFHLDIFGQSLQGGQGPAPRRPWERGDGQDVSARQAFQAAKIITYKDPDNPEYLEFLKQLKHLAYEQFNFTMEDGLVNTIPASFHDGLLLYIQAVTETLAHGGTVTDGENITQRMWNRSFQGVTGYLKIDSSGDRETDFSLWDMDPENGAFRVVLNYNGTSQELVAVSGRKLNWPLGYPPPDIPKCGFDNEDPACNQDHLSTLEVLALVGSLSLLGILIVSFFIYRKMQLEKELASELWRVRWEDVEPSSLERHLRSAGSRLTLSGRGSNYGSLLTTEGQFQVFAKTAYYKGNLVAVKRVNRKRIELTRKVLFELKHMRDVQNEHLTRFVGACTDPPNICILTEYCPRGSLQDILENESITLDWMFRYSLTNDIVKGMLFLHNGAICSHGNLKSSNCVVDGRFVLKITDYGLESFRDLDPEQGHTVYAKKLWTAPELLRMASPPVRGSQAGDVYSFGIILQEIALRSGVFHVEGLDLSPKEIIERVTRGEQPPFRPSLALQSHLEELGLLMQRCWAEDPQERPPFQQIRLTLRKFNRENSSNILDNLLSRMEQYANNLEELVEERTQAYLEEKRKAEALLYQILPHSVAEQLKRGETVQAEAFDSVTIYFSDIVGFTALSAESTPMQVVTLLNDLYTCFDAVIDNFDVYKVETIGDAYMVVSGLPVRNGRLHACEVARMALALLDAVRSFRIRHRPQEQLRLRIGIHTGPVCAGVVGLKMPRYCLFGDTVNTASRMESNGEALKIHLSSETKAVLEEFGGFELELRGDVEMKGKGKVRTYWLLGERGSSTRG
# Test: Natriuretic polypeptide receptor (hNpr1) antagonism - Primary qHTS; also: nearly all actives have a fitted effect of over 60% in size
# Settings: HEK293 hNpr1 GloSensor cGMP, ANP-stimulated luminescence; series mostly up to 46.3 µM
# Text: Pruritus or itch, is an irritating skin sensation that creates a need to scratch, and ranges from mildly unpleasant and passing to acute and persistent sensations. […] Conventional treatments include topical anti-inflammatory agents, anti-histamines, and emollients, which are aimed at managing the itchy sensation and not the underlying disease. The treatment of pruritus remains a diagnostic and therapeutic challenge. Neurotransmission in the spinal cord from primary pruriceptors to second order neurons is a necessary step that eventually results in the sensation of itch. At this synapse, primary pruriceptors use the neuropeptide natriuretic polypeptide B (NppB) to activate its cognate receptor Natriuretic polypeptide receptor 1 (Npr1) on second order neurons. Inhibition of this step is a new potential strategy to inhibit acute and chronic itch. In order to identify small molecular compounds that can inhibit the Npr1 receptor we developed a high-throughput assay to probe inhibition of the receptor guanylate cyclase Npr1. The assay was designed taking advantage of Promega's GloSensor[TM] technology (Fan, F. et al. 2008). It involves the expression of a cyclic guanosine monophosphate (cGMP) biosensor, comprised of a firefly luciferase variant that was coupled to the cGMP binding domain of human phosphodiesterase 5A, and loading of cells with a cell-permeable luciferase substrate to monitor cGMP production by Npr1 in real time in live cells. In detail, we generated human embryonic kidney 293 cells stably expressing the human Npr1 and the cGMP GloSensor[TM] pGS-40F. Stimulating these cells with the Npr1 agonists human NppA or NppB, luciferase-induced light production could be detected in a dose-dependent manner. We also generated HEK293 cells stably expressing human Npr2 and pGS-40F and cells only expressing pGS-40F to conduct secondary counter screens. In these cells, NppC or sodium nitroprusside were used to stimulate Npr2 or soluble guanylate cyclase which is endogenously expressed in HEK293 cells, respectively. REFERENCE F. Fan, B. F. Binkowski, B. L. Butler, P. F. Stecha, M. K. Lewis, K. V. Wood, Novel genetically encoded biosensors using firefly luciferase. ACS Chem. Biol., 2008, 3: 346-351 .
# PROTOCOL TABLES (as described by Inglese J, Shamu CE and Guy RK. 2007) SEQUENCE No. (e.g., 1, 2, 3, etc.); […] (e.g., Cells, Incubation, Reagent, etc.); VALUE and DESCRIPTION. GLOSENSOR PROTOCOL 1. Cells. Seed 1500 HEK293 cGMP-sensor cells expressing hNpr1 per well in 4uL into Greiner 1536-well white/solid bottom high base, tissue culture-treated plates. 2. Incubation. Incubate plated cells at 37C in 5% CO2, 95% RH overnight. 3. Reagent. Add 1uL per well GloSensor reagent from Promega (2% final concentration) or CO2 independent media vehicle control to respective columns of Greiner 1536-well plates. 4. Incubation. Incubate plated cells at room temperature for 2 h, protect from light. 5. Compounds. Library compounds and A-71915 control added at 23 nL per well, transferred by Pin Tool. 6. Incubation. Incubate plated cells for 30 min. at room temperature, protect from light. 7. Detector. GloSensor baseline pre-read luminescence measured using CCD-based camera (Viewlux). 8. Compound. Add 1uL of hNppA peptide to 0.1 nM final concentration to stimulate hNpr1 or CO2 independent media as vehicle control. 9. Incubation. Incubate treated cells at room temperature for 20 min., protect from light. 10. Detector. GloSensor post-hNppA luminescence measured using CCD-based camera (Viewlux). NOTES (numbers refer to Sequence numbers above) 1. HEK293 cells expressing hNpr1 and GIP/pGS-40F grown to 85-95% confluence (48-72 h) in T175 culture flasks (CO2 independent media supplemented with 10% FBS, 1% Pen/Strep antibiotics and 1 ug/mL puromycin). Trypsinize and harvest cells from T175 culture flasks and filter through 40 um cell strainer. Cells counted with Invitrogen Countess (30,000,000 - 50,000,000 cells/flask). […]
# Potency is read from the fitted curve at half-maximal effect.
row,Structure (SMILES),Potency
1,CC(C)CNC(=O)CC(c1ccc(F)cc1F)c1c[nH]c2ccccc12 (stereo not given),inactive
2,O=C(NC[C@H]1O[C@H](Cc2cc(-c3ccccc3)on2)CC[C@@H]1O)C1CCC1,inactive
3,COc1ccc(-c2noc(CC3CCN(C(=O)Cc4ccc(OC)c(OC)c4)CC3)n2)cc1,2.82 µM (active)
4,CCNC(=O)C1C(c2cccc(NC(=O)c3cccc(C)c3)c2)OC(=O)N1Cc1cccc(Cl)c1 (stereo not given),inactive
5,CCOc1ccc(CN2CCC(N3CCCC(C(=O)NC4CC4)C3)CC2)cc1 (stereo not given),inactive
6,CCn1ncc(N2CCC(NC(=O)c3ccccc3OC)CC2)cc1=O,inactive
7,Cc1ccc(-c2ncc(C(=O)Nc3ccccc3C)c(-c3ccncc3)n2)cc1,inactive
8,COc1ccccc1-c1onc(C)c1C(=O)NCc1ccc(Cl)cc1,inactive
9,CN(C)c1cccc(-c2cnc(Nc3ccc(N4CCOCC4)cc3)c3c2CCO3)c1,25.1 µM (active)
10,Cc1cccc(-n2nc(-c3c(C)nc4scc(CC(=O)NC(C)C(C)C)n4c3=O)cc2C)c1 (stereo not given),inactive
11,O=C(c1ccccn1)N1CC(Oc2ccc(-c3noc(C4CC4)n3)cc2)C1,14.1 µM (active)
12,COc1ccc(CNC(=O)N2CCC3(CC2)CC(N(C(C)=O)C2CC2)CCO3)cc1 (stereo not given),inactive
13,COc1ccc(CC(=O)N2CCC(Cc3nc(-c4ccccc4)no3)CC2)cc1OC,10 µM (active)
14,COc1ccc(C(=O)N[C@H]2C[C@@H](c3nc(-c4ccc(OC)cc4)no3)N(C)C2)cc1,inactive
15,O=C(Nc1cccc(Cl)c1)c1cnc2c(c1)N(C(=O)CCc1ccccc1)CCC2,inactive
16,O=C(c1ccncc1)N1CCC(Cc2noc(C3CC3)n2)C1 (stereo not given),inactive
17,O=C(c1nc2ccccc2[nH]1)N1CCNc2cnc(Nc3ccc(-n4ccnc4)cc3)nc2C1,inactive
18,Cc1ccc2c(c1)nc1n2[C@@H](CNS(=O)(=O)c2ccccc2)COC1,31.6 µM (active)
19,COc1ccc(CN2CCN(c3noc(C(C)C)n3)CC2CCO)cc1C (stereo not given),inactive
20,Cc1ccc(NC(=O)Cn2ccn3nc4c(c3c2=O)CC(C)CC4)cc1Cl (stereo not given),inactive
21,COCC1CN(C(C)=O)CC12CCN(Cc1ccccc1OC)CC2 (stereo not given),inactive
22,O=C(Cn1nc2n(c1=O)CCCC2)Nc1ccc(Cl)cc1,inactive
23,COCCNC(=O)Cc1c[nH]c2ncc(-c3cccnc3OC)cc12,inactive
24,COCC(=O)NC[C@H]1CCN(Cc2cn(C)c3ccccc23)C[C@H]1N(C)C,inactive
25,CCCCSc1nc(N)cc(N2CCCC(OCc3cccnc3)C2)n1 (stereo not given),inactive

row,Structure (SMILES),Potency
1,O=C(c1ccc2cc[nH]c2c1)N1CCC2(CC1)N=C(c1ccc(Cl)cc1)NO2,11.2 µM (active)
2,Cc1ccc(OCc2nc(C3CCN(C(=O)c4c5c(nc6ccccc46)CCCC5)CC3)no2)cc1,inactive
3,CC(=O)N1CCC(N2C[C@H](O)C[C@H]2C(=O)NC2CCCCC2)CC1,inactive
4,Cc1cnc(CC2CCN(C(=O)c3cccc4[nH]ccc34)CC2)n1CC1CC1,inactive
5,COc1ccc(CN2C=C(C(=O)OCc3nc(C)no3)C(C)=NS2(=O)=O)cc1,inactive
6,COCC(=O)N1CCCC(c2nc(-c3ccc(C)nn3)no2)C1 (stereo not given),inactive
7,COc1ccccc1C(=O)N1CCC2(CC1)CC(=O)c1ccccc1O2,inactive
8,CCC(=O)N1CCc2oc(C)c(C(=O)NCCN(C)C)c2C1,inactive
9,O=C(NC(C(=O)N1CCCCC1)C1CCN(C(=O)c2ccc(Cl)cc2)CC1)c1ccccc1 (stereo not given),inactive
10,O=c1[nH]c(C2CCCN(Cc3ccccn3)C2)nn1-c1ccc(Cl)cc1 (stereo not given),5.01 µM (active)
11,COc1cc(NC(=O)Cn2c(N3CCc4ccccc4C3)nc(C)cc2=O)cc(OC)c1,inactive
12,COc1cccc(C(C(=O)O)N2CCN(c3ccccn3)CC2)c1OC (stereo not given),inactive
13,Cc1nn2c(c1-c1ccccc1-c1ccccc1)N(C(=O)CN1CCOCC1)CCC2,inactive
14,Cc1cccc(CN2CCc3nc(C(=O)Nc4ccc(Cl)cc4)oc3CC2)c1,8.91 µM (active)
15,COc1ccc(C(=O)N2CCC3(CC2)OC(=O)N(CC2CC2)C3(C)c2cccnc2)cn1 (stereo not given),inactive
16,Cc1ccc(OCc2nc(C3CCN(C(=O)c4noc(C)c4CN4CCCCC4)CC3)no2)cc1,inactive
17,O=C(c1nc2c(o1)CCN(Cc1ccccc1F)CC2)N1CCOCC1,inactive
18,Cc1c(C(=O)N2CCCn3nc(C(C)O)cc3C2)sc2nc[nH]c(=O)c12 (stereo not given),inactive
19,Cc1noc(C)c1-c1cc(-c2cncnc2)cn2cncc12,inactive
20,COc1ccccc1-c1[nH]nc2ncc(C(=O)N3CCN(Cc4ccccc4)CC3)nc12,inactive
21,CC(=O)N1CCC(NC[C@H]2O[C@H](Cc3cc(-c4cccc(O)c4)on3)CC[C@@H]2O)CC1,25.1 µM (active)
22,CCc1nc2c(c(-c3ccc(Cl)cc3)n1)CN(CCC(C)C)CC2,inactive
23,O=C(NCC1CC1)c1nc2c(o1)CCN(Cc1cccc(F)c1F)CC2,22.4 µM (active)
24,COc1ccccc1Nc1cnc2ccc(N(C)Cc3cccnc3)nn12,25.1 µM (active)
25,COc1ccc(Cl)cc1-c1ccc2c(c1)C(=O)N1CCN(C(C)=O)C[C@@H]1C(=O)N2,inactive
